# Source: PubChem BioAssay (Tox21)
# A number with no mark means an inactive call. Records with an inconclusive call do not appear. A call without a number means that no potency is given here. Active and inactive are the calls of the source. Unless noted, calls come from the whole dose curve; as a rule, active = well fitted curve in the direction sought with a large enough effect in the repeat runs; inconclusive = weak or mixed curves; inactive = no such curve, though single readings can be large; an effect the other way counts as inactive or inconclusive.
# How the values were obtained:
# [1] = qHTS assay for small molecule agonists of the p53 signaling pathway (AID 651631; calls by dose curve; note: nearly all actives have a fitted effect of over 15% in size; note: potency is the fitted concentration of half-maximal effect)
# How it was run: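 We treat p53RE-bla HCT-116 cells with compounds for 16 h at 37 °C, add LiveBLAzer B/G FRET substrate for 2 h at room temperature, and measure fluorescence intensity.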
# [2] = qHTS assay for small molecules that induce genotoxicity in human embryonic kidney cells expressing luciferase-tagged ATAD5 (AID 651632); note: nearly all actives have a fitted effect of over 15% in size
# How it was run: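 A rise in luciferase signal from ATAD5-tagged HEK293T cells marks genetic stress. Cells were exposed to compounds for 16 hr at 37C, 5% CO2, then luciferase was quantified after a 30 min room-temperature incubation with Amplite.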
# [3] = qHTS assay for small molecule agonists of the p53 signaling pathway - cell viability (AID 651633; calls by dose curve;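 note: p53RE-bla HCT reporter cells with a stable beta-lactamase p53 reporter; nearly all actives have a fitted effect of over 30% in size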)
# How it was run: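 p53RE-bla cells, seeded at 4,000 per well and rested 5 h at 37 C/5% CO2, received compounds in DMSO for 16 h at 37 C. CellTiter-Glo was then added, and luminescence was read after 30 min at room temperature to gauge cytotoxicity.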
# [4] = qHTS assay for small molecules that induce genotoxicity in human embryonic kidney cells expressing luciferase-tagged ATAD5 - cell viability (AID 651634; calls by dose curve; note: nearly all actives have a fitted effect of over 25% in size; note: potency is the fitted concentration of half-maximal effect)
# How it was run: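 Cytotoxicity counter-readout: after 15.5 hr compound treatment at 37C, live-cell protease activity in ATAD5-luciferase HEK293T cells measured by CellTiter-Fluor fluorescence, 30 min development at 37C.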
# [5] = qHTS assay for small molecule disruptors of the mitochondrial membrane potential - cell viability (AID 720634; calls by dose curve; note: nearly all actives have a fitted effect of over 20% in size; note: potency is the fitted concentration of half-maximal effect)
# How it was run: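 Cytotoxicity was quantified from ATP content by CellTiter-Glo luminescence in the same wells as the MMP dye read-out. HepG2 (2,000 cells/well) were plated overnight and exposed to compounds for 1 hr at 37 C.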
# [6] = qHTS assay for small molecule disruptors of the mitochondrial membrane potential (AID 720635); note: potency is the fitted concentration of half-maximal effect
# How it was run: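 HepG2 cells (2,000/well) attached overnight at 37C, then took compound for 1 hr at 37C, 5% CO2. Mito-MPS dye was added for 30 min; fluorescence was read at 490/535 nm (monomers) and 540/590 nm (aggregates).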
# [7] = qHTS assay to test for compound auto fluorescence at 590 nm (red) in HepG2 cells (AID 720674)
# How it was run: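 Intrinsic compound fluorescence in the red window (Ex/Em 540/590 nm) is measured in attached HepG2 cells exposed for 1 hr, DMSO vehicle as baseline, benchmarked to Rose Bengal sodium.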
# [8] = qHTS assay to test for compound auto fluorescence at 535 nm (green) in HepG2 cells (AID 720675)
# [9] = qHTS assay to test for compound auto fluorescence at 460 nm (blue) in HEK293 cells (AID 720678)
# How it was run: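 HEK293 cells (2,000/well, medium with 10% dialyzed FBS) attached 4-5 hr, then exposed to compound overnight at 37C, 5% CO2. Blue fluorescence read at 405/460 nm, with triamterene as reference fluorophore.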
# [10] = qHTS assay to test for compound auto fluorescence at 535 nm (green) in HEK293 cells (AID 720680)
# [11] = qHTS assay to test for compound auto fluorescence at 460 nm (blue) in HEK293 cell free culture (AID 720681)
# How it was run: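 Test compounds were pinned into cell-free culture medium (DMEM with 10% FBS) and fluorescence was read directly at Ex/Em 405/460 nm. Signals were expressed as fluorescence equivalents of triamterene, with DMSO vehicle as control.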
# [12] = qHTS assay to test for compound auto fluorescence at 535 nm (green) in HEK293 cell free culture (AID 720682)
# How it was run: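 Green-channel intensity (Ex/Em 485/535 nm) was recorded from compound-treated wells containing only DMEM with 10% FBS. Fluorescein provided the equivalency standard.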
# [13] = qHTS assay to test for compound auto fluorescence at 590 nm (red) in HEK293 cell free culture (AID 720683)
# How it was run: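 Tox21 10K library compounds were pinned into cell-free DMEM with 10% FBS and fluorescence was read at excitation 540 nm. Activity is expressed as Rose Bengal sodium equivalency.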
# [14] = qHTS assay to test for compound auto fluorescence at 590 nm (red) in HepG2 cell free culture (AID 720684)
# How it was run: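 Readout: intrinsic compound fluorescence at 590 nm emission after 540 nm excitation, scaled to Rose Bengal sodium. Matrix was cell-free MEM with 10% FBS; DMSO vehicle wells served as control.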
# [15] = qHTS assay to test for compound auto fluorescence at 460 nm (blue) in HepG2 cell free culture (AID 720685)
# How it was run: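 Cell-free plates of MEM plus 10% FBS received 23 nL compound or DMSO vehicle; blue-channel (405/460 nm) intensity scored against triamterene as reference fluorophore.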
# [16] = qHTS assay to test for compound auto fluorescence at 535 nm (green) in HepG2 cell free culture (AID 720686)
# [17] = qHTS assay to test for compound auto fluorescence at 460 nm (blue) in HepG2 cells (AID 720687)
# How it was run: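 Cells (2,000/well in MEM with 10% FBS) attached overnight at 37 C, then were exposed to compound or DMSO for 1 hr at 37 C, 5% CO2. Fluorescence read at Ex/Em 405/460 nm, expressed as triamterene-equivalent signal.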
# [18] = target: Glucocorticoid receptor (Homo sapiens) (UniProt P04150); test: qHTS assay to identify small molecule agonists of the glucocorticoid receptor (GR) signaling pathway (AID 720691; active = well fitted activation curve with a large enough effect in the signal ratio in the repeat runs, not every such curve was filed as active; the % refers to the signal ratio); settings: GR-bla HeLa, beta-lactamase reporter ratio, 18 h; activation: at 62.4 µM (top of the series)
# Chain of Glucocorticoid receptor (Homo sapiens) (P04150 whole entry, looked up): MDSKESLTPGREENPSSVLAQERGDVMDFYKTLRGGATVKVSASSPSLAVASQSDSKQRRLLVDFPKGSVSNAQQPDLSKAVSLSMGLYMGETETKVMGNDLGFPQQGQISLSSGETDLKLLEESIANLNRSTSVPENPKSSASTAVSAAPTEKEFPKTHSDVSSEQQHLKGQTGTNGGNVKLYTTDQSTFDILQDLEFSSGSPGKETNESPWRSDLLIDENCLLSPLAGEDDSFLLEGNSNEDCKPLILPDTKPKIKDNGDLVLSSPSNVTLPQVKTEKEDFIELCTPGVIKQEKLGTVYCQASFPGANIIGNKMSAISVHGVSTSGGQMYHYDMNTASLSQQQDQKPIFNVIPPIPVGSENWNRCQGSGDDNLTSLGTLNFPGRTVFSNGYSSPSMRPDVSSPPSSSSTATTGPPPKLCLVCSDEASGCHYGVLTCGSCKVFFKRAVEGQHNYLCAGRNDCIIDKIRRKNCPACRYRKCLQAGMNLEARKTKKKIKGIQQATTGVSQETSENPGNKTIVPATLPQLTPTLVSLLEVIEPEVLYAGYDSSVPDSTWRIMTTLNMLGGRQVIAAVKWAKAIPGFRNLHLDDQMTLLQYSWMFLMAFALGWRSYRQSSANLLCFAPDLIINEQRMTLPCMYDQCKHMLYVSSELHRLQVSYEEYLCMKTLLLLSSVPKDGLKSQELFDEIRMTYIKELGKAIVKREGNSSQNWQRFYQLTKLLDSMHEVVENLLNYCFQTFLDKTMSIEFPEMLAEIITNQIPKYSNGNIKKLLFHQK
# How it was run: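 Agonist-mode qHTS in HeLa cells stably expressing a glucocorticoid-response-element beta-lactamase reporter. Fluorescence intensity read with FRET substrate (2 h, room temperature) after 18 h compound treatment at 37 C.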
# [19] = qHTS assay to test for compound auto fluorescence at 590 nm (red) in HEK293 cells (AID 720679)
# How it was run: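 HEK293 cells (2,000/well, 10% dialyzed FBS) attached 4-5 hr, then dosed with compound or DMSO and incubated overnight at 37C, 5% CO2. Red fluorescence read at 540/590 nm, Rose Bengal sodium as reference fluorophore.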
# [20] = target: Glucocorticoid receptor (Homo sapiens) (UniProt P04150); test: qHTS assay to identify small molecule antagonists of the glucocorticoid receptor (GR) signaling pathway (AID 720692; active = well fitted inhibition curve with a large enough effect in the signal ratio in the repeat runs, not every such curve was filed as active; the % refers to the signal ratio; note: potency is the fitted concentration of half-maximal effect)
# How it was run: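 Inhibition of dexamethasone-driven (5 nM final) beta-lactamase expression was measured in GRE-reporter HeLa cells over 18 h at 37C. Fluorescence was read after 2 h with the B/G FRET substrate at room temperature.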
compound,measurement,setting,value
O=Cc1ccccc1,Potency,[1],inactive
same,Potency,[2],inactive
same,Potency,[3],inactive
same,Potency,[4],inactive
same,Potency,[5],inactive
same,Potency,[6],inactive
same,outcome,[7],inactive
same,Potency,[8],inactive
same,Potency,[9],inactive
same,outcome,[10],inactive
same,Potency,[11],inactive
same,outcome,[12],inactive
same,outcome,[13],inactive
same,outcome,[14],inactive
same,Potency,[15],inactive
same,Potency,[16],inactive
same,Potency,[17],inactive
C=CCBr,Potency,[1],inactive
same,Potency,[2],inactive
same,Potency,[3],inactive
same,Potency,[4],inactive
same,Potency,[5],inactive
same,outcome,[7],inactive
same,Potency,[8],inactive
same,Potency,[9],inactive
same,Potency,[11],inactive
same,outcome,[12],inactive
same,outcome,[13],inactive
same,outcome,[14],inactive
same,Potency,[15],inactive
same,Potency,[16],inactive
same,Potency,[17],inactive
same,Potency,[18],inactive
Cc1nn(-c2cc(NS(C)(=O)=O)c(Cl)cc2Cl)c(=O)n1C(F)F,Potency,[1],inactive
same,Potency,[2],inactive
same,Potency,[3],inactive
same,Potency,[4],inactive
same,Potency,[5],inactive
same,outcome,[7],inactive
same,Potency,[8],inactive
same,Potency,[9],inactive
same,outcome,[19],inactive
same,outcome,[10],inactive
same,Potency,[11],inactive
same,outcome,[12],inactive
same,outcome,[13],inactive
same,outcome,[14],inactive
same,Potency,[15],inactive
same,Potency,[16],inactive
same,Potency,[17],inactive
CNC(C)(C)Cc1ccccc1,Potency,[1],inactive
same,Potency,[2],inactive
same,Potency,[3],inactive
same,Potency,[4],inactive
same,Potency,[5],inactive
same,"fluorescence, relative to Rose Bengal",[7],-0.065% [at 18.6 µM]
same,"fluorescence, % of triamterene",[9],0.0048% [at 18.6 µM]
same,"fluorescence, % of fluorescent control",[19],0.101% [at 18.6 µM]
same,"fluorescence, % of fluorescein",[10],0.0122% [at 18.6 µM]
same,"fluorescence, % of fluorescent control",[11],-0.0376% [at 18.6 µM]
same,activity change,[12],0.136% [at 18.6 µM]
same,"fluorescence, % of fluorescent control",[13],-0.277% [at 18.6 µM]
same,"fluorescence, % of Rose Bengal",[14],-0.143% [at 18.6 µM]
same,"fluorescence, % of fluorescent control",[15],-0.0785% [at 18.6 µM]
same,"fluorescence, % of fluorescent control",[17],-0.0567% [at 18.6 µM]
same,Potency,[18],inactive
same,Potency,[20],inactive
CCC[CH2][Sn]([CH2]CCC)([O]C(C)=O)[O]C(C)=O,Potency,[1],1.95 µM (active)
same,Potency,[2],inactive
same,Potency,[3],inactive
same,Potency,[4],1.23 µM (active)
same,Potency,[5],inactive
same,Potency,[6],15.5 µM (active)
same,outcome,[7],inactive
same,Potency,[9],inactive
same,outcome,[19],inactive
same,outcome,[10],inactive
same,Potency,[11],inactive
same,outcome,[13],inactive
same,outcome,[14],inactive
same,Potency,[15],inactive
same,Potency,[17],inactive
same,Potency,[20],350 nM (active)
CC(C)Br,Potency,[1],inactive
same,Potency,[2],inactive
same,Potency,[3],inactive
same,Potency,[4],inactive
same,Potency,[5],inactive
same,outcome,[7],inactive
same,Potency,[8],inactive
same,Potency,[9],inactive
same,outcome,[19],inactive
same,outcome,[10],inactive
same,Potency,[11],inactive
same,outcome,[12],inactive
same,outcome,[13],inactive
same,outcome,[14],inactive
same,Potency,[15],inactive
same,Potency,[17],inactive
same,Potency,[18],inactive
same,Potency,[20],inactive
COC(=O)N(OC)c1ccccc1COc1ccn(-c2ccc(Cl)cc2)n1,Potency,[1],1.72 µM (active)
same,Potency,[2],inactive
same,Potency,[3],inactive
same,Potency,[4],inactive
same,Potency,[5],1.93 µM (active)
same,Potency,[6],4.86 µM (active)
same,Potency,[8],inactive
same,Potency,[9],inactive
same,outcome,[19],inactive
same,outcome,[10],inactive
same,Potency,[11],inactive
same,outcome,[12],inactive
same,outcome,[13],inactive
same,outcome,[14],inactive
same,Potency,[15],inactive
same,Potency,[16],inactive
same,Potency,[17],inactive
C=Cc1cccc(CCl)c1,Potency,[1],inactive
same,Potency,[2],inactive
same,Potency,[3],inactive
same,Potency,[4],inactive
same,Potency,[5],inactive
same,Potency,[6],inactive
same,outcome,[7],inactive
same,Potency,[9],inactive
same,outcome,[19],inactive
same,outcome,[10],inactive
same,Potency,[11],inactive
same,outcome,[12],inactive
same,outcome,[13],inactive
same,outcome,[14],inactive
same,Potency,[15],inactive
same,Potency,[17],inactive
same,Potency,[18],inactive
same,Potency,[20],inactive
